Results reported in PubChem BioAssay AID1159580 (chemical genetic matrix, 2015).
About 2,000 (36%) of roughly 5,500 compounds were called active. Not shown: some 18% with an inconclusive outcome. Rule as the data show it: active = normalized growth mostly below about 0.91 (no sharp cut-off); inconclusive = no clear call, values can overlap the other calls; inactive = mostly above about 0.92. The list shows a part of the results.

Assay: chemical genetic growth profiling, strain panel (AID 1159580);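 also: tested at 20 µM; growth read once vehicle control cultures reached saturation at 30 °C; 1 = growth at the plate median or of vehicle wells; lower values mean less growth of the strain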
Conditions: S. cerevisiae deletion strains, growth OD

Measured: normalized growth

O=C(O)CCCCCCCC(O)C(O)CCCCCCO (stereo not given)
inactive: locus YHR030C, strain SLT2, stronger effect = lower value 1.02 | locus YHR079C, strain IRE1, stronger effect = lower value 1.01 | locus YJL095W, strain BCK1, stronger effect = lower value 1 | locus YJR066W, strain TOR1, stronger effect = lower value 0.935 | locus YLR113W, strain HOG1, stronger effect = lower value 0.987 | locus YNL183C, strain NPR1, stronger effect = lower value 0.954 | locus YOR231W, strain MKK1, stronger effect = lower value 0.991 | locus YPL256C, strain CLN2, stronger effect = lower value 1.01

Cn1cnc2c(NCc3ccccc3)nc(NCCO)nc21
inactive: locus YAL013W, strain DEP1, stronger effect = lower value 0.989 | locus YAL040C, strain CLN3, stronger effect = lower value 1.08 | locus YCL061C, strain MRC1 (second series), stronger effect = lower value 0.99 | locus YDR150W, strain NUM1, stronger effect = lower value 0.998 | locus YDR363W, strain ESC2, stronger effect = lower value 1.01 | locus YER002W, strain NOP16, stronger effect = lower value 1.05 | locus YGR078C, strain PAC10, stronger effect = lower value 0.988 | locus YGR229C, strain SMI1, stronger effect = lower value 0.991 | locus YJR075W, strain HOC1, stronger effect = lower value 0.981 | locus YMR263W, strain SAP30, stronger effect = lower value 0.984 | locus YMR307W, strain GAS1, stronger effect = lower value 1 | locus YNL175C, strain NOP13, stronger effect = lower value 1 | locus YNL197C, strain WHI3, stronger effect = lower value 0.982 | locus YNL224C, strain SQS1, stronger effect = lower value 1 | locus YNL322C, strain KRE1, stronger effect = lower value 0.992 | locus YOR083W, strain WHI5 (second series), stronger effect = lower value 0.988 | locus YPL055C, strain LGE1, stronger effect = lower value 1
